# B2AR arrestin ag = qHTS assay of beta-arrestin-biased ligands of beta2-adrenergic receptor: NCGC Sytravon Library Screen. Beta-2 adrenergic receptor (Homo sapiens), P07550. Potency, µM (titrated, usually from 46.1 µM), hits mostly activators. AID 1347077, 2019. HTLA Tango cells, beta-arrestin recruitment, luciferase luminescence, 18 h. 44,000 tested, under 10 active;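 note: potency is the fitted concentration of half-maximal effect; 0% = DMSO and full agonism = EC100 isoproterenol or metaproterenol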
#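 Tango cells (recombinant beta2-AR, beta-arrestin, tTA-driven luciferase), 1500/well in DMEM 1% FBS, treated 18 h at 37 °C with compounds up to 46 µM; luciferin mix added, luminescence read after 15 min; %activity curves fitted and curve-classed.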
# GALK inhibitor = qHTS Assay for Inhibitors of Human Galactokinase (GALK): NCGC Sytravon Library Screen. P51570. recombinant GALK, Kinase-Glo ATP luminescence, 1 h. Potency, µM (highest dose often 57.5 µM), inactives show at the top dose activity, negative = inhibition, usual class: inhibitors. 44,000 tested, under 10 active. AID 1347072, 2019;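 note: plate controls were full GALK reaction for no effect and reaction lacking GALK for full effect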
#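 Reactions with and without enzyme served as controls. GALK at 5 nM phosphorylates 100 uM galactose using 35 uM ATP (HEPES pH 8.0, Mg2+) for 1 h at RT, with luminescence read 10 min after adding Kinase-Glo Plus.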
# PTAP-TSG101 blk = qHTS Validation Assay for Inhibitors of HIV-1 Budding by Blocking the Interaction of PTAP/TSG101: Sytravon Library Screen. Tumor susceptibility gene 101 protein (Homo sapiens), Q99816. Fluorescence polarization, FITC-PTAP peptide/Tsg101, 20 min. Potency, µM (highest dose often 115 µM), actives largely listed as inhibitors. 44,000 tested, under 10 active; note: potency is the fitted concentration of half-maximal effect; 0% is about no effect
#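 The Tsg101 binding domain, at 10 uM final, is mixed with compound and a FITC peptide bearing the PTAP motif (50 nM final). After 20 min at r.t., polarization is measured; actives defined by CRC class, efficacy cut-off 60% inhibition.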
# GALC G270D act = A Novel Cell-Based Assay to Identify Small Molecules for B -Galactocerebrosidase; P54803; 145M-Twi-hGALC-G270D cells (Twitcher mouse brain line with human GALC G270D), HMU-beta-Gal fluorescence, 48 h; Potency, µM (highest dose often 57.5 µM), hits mostly activators; 45,000 tested, 0.1% active; AID 1159614, 2016; note: potency is the fitted concentration of half-maximal effect; 0% is about no effect; nearly all actives have a fitted effect of over 65% in size
#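 Fluorogenic HMU-b-Gal hydrolysis (0.1 mM final, pH 5.2 citrate-phosphate with 1 mg/mL sodium taurocholate; carbonate stop buffer) measures mutant GALC activity after compound treatment of live 145M-Twi Twitcher brain cells stably carrying human GALC-G270D, with wild-type GALC line alongside; activation sought.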
# An asterisk follows results filed as active; i = inactive; nt = not tested or not shown. Only a selection was taken, and hits are over-represented in it overall. Calls come from the whole dose curve; as a rule, active = well fitted curve in the direction sought with a large enough effect; inconclusive = small, poorly fitted or top-dose-only effect, or another doubt; inactive = no such curve, though single readings can be large; an effect the other way counts as inactive or inconclusive.
SMILES,B2AR arrestin ag,GALK inhibitor,PTAP-TSG101 blk,GALC G270D act
Nc1c(C(=O)Nc2ccc(Cl)c(C(F)(F)F)c2)sc2nc3c(cc12)N1CCC3CC1,i,0%,i,i
Cc1cc(C)cc(OCC(=O)Nc2ccc(-c3nc4ccccc4s3)cc2)c1,i,2%,i,40µM*
CC(Cc1ccccc1)NCCCCl (configuration not stated),nt,nt,nt,i
Nc1c(C(=O)Nc2ccc(Cl)cc2)sc2nc3c(cc12)N1CCC3CC1,i,-4%,i,32µM*

# Source: PubChem
